From PubChem BioAssay

Assay: probe aShh binding to arrayed compounds – biochemical, biotinylated probe, 635/667 nm fluorescence, primary screen (AID 1114);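 further: probe is biotin-labelled aShh protein from a stem cell growth factor screen; measures binding of labelled protein to compounds printed on the slide; score merges feature fluorescence at 667 nm with signal-to-noise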
Conditions: small-molecule microarray, higher = more signal

SMILES	composite z-score
CC(CO)N1C(=O)[C@@H]2C3C(=O)OCCC/C=C\[C@H]3OC23C=CCN(C(C)(C)C)C(=O)[C@@H]13 (stereo not given in full)	0.108
CN1C(=O)C2C=CC(C(O)c3ccccc3)N(N(c3ccccc3)c3ccccc3)C2C1=O (stereo not given)	-0.0904
C=CCOC(=O)[C@H]1[C@@H]2C(=O)O[C@@H](c3ccccc3)[C@@H](c3ccccc3)N2[C@@H](c2ccc(OCCOC(=O)[C@@H]3C[C@@H]4C(=O)N[C@@H](CCCCNC(C)=O)C(=O)N4[C@@H]3c3ccc(O)cc3)cc2)[C@]12C(=O)Nc1ccccc12	0.196
C[C@H]1C2[C@H](Cc3ccccc3)NC(=O)[C@]23C(=O)N[C@H](Cc2ccccc2)C(=O)N2CCC[C@H]2C(=O)NC/C=C\C/C=C/C3[C@@H]2O[C@]12C (stereo not given in full)	-0.0146
CC(C)C(O)C1C=CC2C(=O)NC(=O)C2N1Nc1ccc(Cl)cc1Cl (stereo not given)	-0.296
COC(=O)C(CC#Cc1ccc2c(c1)[C@]1(C(=O)N2)[C@H](C(=O)Nc2nc3ccccc3s2)[C@H]2C(=O)O[C@H](c3ccccc3)[C@H](c3ccccc3)N2[C@@H]1c1ccc(O)cc1)C(=O)OC	-0.0977
CC(C)C(O)C1C=CC2C(=O)N(c3ccccc3)C(=O)C2N1Nc1ccc([N+](=O)[O-])cc1 (stereo not given)	0.0358
CC(C)C[C@@H]1NC(=O)[C@@H]2C[C@H](C(=O)NCc3ccc(F)cc3)[C@H](c3cccc(OCCO)c3)N2C1=O	0.147
CCCC[C@H]1OB(O)C[C@H]2C1=C(COC)C[C@H]1C(=O)N(C)C(=O)[C@H]12	-0.0626
COCCOC(=O)N1C(=O)[C@@]2(c3cc(C#Cc4ccc(OC)cc4)ccc31)[C@H](c1ccccc1OCCO)N1[C@H](c3ccccc3)[C@H](c3ccccc3)OC(=O)[C@H]1[C@@H]2C(=O)NC[C@H](O)c1ccccc1	0.0469
CCOC(=O)C[C@H]1[C@H](OC(=O)c2ccc(C(=O)c3ccccc3)cc2)[C@@H](NC(=O)c2ccccc2)c2cc(OCCCO)ccc2N1C(=O)c1ccc2ccccc2n1	-0.138
O=C(c1ccccc1)N1C(=O)[C@@]2(Cc3ccccc31)N=C(c1ccc(OCCCO)cc1)O[C@H]2c1ccccc1	-0.369
Cc1ccc(N2C(=O)c3ccccc3[C@@H](C(=O)NC3CC3)[C@@H]2c2ccc(CO)cc2)nc1	-0.0866
[N-]=[N+]=Nc1ccccc1[C@@H]1OC(c2ccc(OCCCO)cc2)=N[C@]1(CCS(=O)(=O)c1ccccc1)C(N)=O	0.57
COC(=O)C(CC#Cc1ccc2c(c1)[C@]1(C(=O)N2)[C@H](C(=O)Nc2nc3ccccc3s2)[C@H]2C(=O)O[C@H](c3ccccc3)[C@H](c3ccccc3)N2[C@@H]1c1ccccc1OCCO)C(=O)OC	0.257
CCOC(=O)C[C@H]1[C@H](OC(=O)c2ccc(C(=O)c3ccccc3)cc2)[C@@H](NC(=O)CC(C)C)c2cc(OCCCO)ccc2N1C(=O)c1ccc2ccccc2n1	-0.0793
C=CC[C@]1(C(=O)NCc2ccccc2)N=C(c2ccc(OCCCO)cc2)O[C@H]1c1ccccc1N=[N+]=[N-]	0.0875
OCCCC1=CC(c2cccs2)N(Cc2cc3c(cc2Br)OCO3)CC1 (stereo not given)	-0.0011
COc1ccc(C#Cc2ccc3c(c2)[C@]2(C(=O)N3)[C@H](C(=O)Nc3nc4ccccc4s3)[C@H]3C(=O)O[C@H](c4ccccc4)[C@H](c4ccccc4)N3[C@@H]2c2ccc(O)cc2)cc1	1.3
NC(=O)[C@@H]1[C@H]2C(=O)O[C@H](c3ccccc3)[C@H](c3ccccc3)N2[C@H](c2ccc(O)cc2)[C@@]12C(=O)Nc1ccccc12	-0.0553
CCCCC(CC)C(O)C1C=CC2C(=O)N(Cc3ccccc3)C(=O)C2N1n1cnnc1 (stereo not given)	-0.153
O=C1O[C@H](c2ccccc2)[C@H](c2ccccc2)N2[C@H]1[C@@H](C(=O)N1CCCCCCC1)[C@]1(C(=O)Nc3ccc(C#CCCO)cc31)[C@H]2c1ccccc1OCCO	3.01
C=CCNC(=O)[C@H]1[C@@H]2C(=O)O[C@@H](c3ccccc3)[C@@H](c3ccccc3)N2[C@@H](c2ccccc2OCCO)[C@]12C(=O)Nc1ccc(C#CCCO)cc12	-0.206
COc1ccc(C#Cc2ccc3c(c2)[C@]2(C(=O)N3)[C@H](c3ccccc3OCCO)N3[C@H](c4ccccc4)[C@H](c4ccccc4)OC(=O)[C@H]3[C@@H]2C(=O)Nc2nc3ccccc3s2)cc1	-0.0556
CN1C(=O)C2C=CC(C(O)C3CC=CCC3)N(N(c3ccccc3)c3ccccc3)C2C1=O (stereo not given)	-0.0322
